From PubChem BioAssay (Tox21)
Records with an inconclusive call do not appear. Active and inactive are the calls of the source. Unless noted, calls come from the whole dose curve; as a rule, active = well fitted curve in the direction sought with a large enough effect in the repeat runs; inconclusive = weak or mixed curves; inactive = no such curve, though single readings can be large; an effect the other way counts as inactive or inconclusive.

Columns and labels:
[1] = qHTS assay for small molecule agonists of the p53 signaling pathway (AID 651631; calls by dose curve; note: nearly all actives have a fitted effect of over 15% in size)
Procedure, shortened: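 p53RE-bla HCT-116 cells; compounds 16 h, 37 °C; LiveBLAzer B/G FRET substrate 2 h RT; fluorescence intensity read-out, qHTS format.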

[2] = qHTS assay for small molecules that induce genotoxicity in human embryonic kidney cells expressing luciferase-tagged ATAD5 (AID 651632); note: nearly all actives have a fitted effect of over 15% in size
Procedure, shortened: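 HEK293T cells carrying a luciferase reporter tagged to ATAD5 were exposed to compound or DMSO vehicle for 16 hr at 37C, 5% CO2. Amplite was added, and after 30 min at room temperature luciferase activity was read as a marker of ATAD5 induction.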

[3] = qHTS assay for small molecule agonists of the p53 signaling pathway - cell viability (AID 651633; calls by dose curve;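 note: p53RE-bla HCT reporter cells with a stable beta-lactamase p53 reporter; series mostly up to about 83 µM; nearly all actives have a fitted effect of over 30% in size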)
Procedure, shortened: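 p53RE-bla cells, seeded at 4,000 per well and rested 5 h at 37 C/5% CO2, received compounds in DMSO for 16 h at 37 C. CellTiter-Glo was then added, and luminescence was read after 30 min at room temperature to gauge cytotoxicity.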

[4] = qHTS assay for small molecules that induce genotoxicity in human embryonic kidney cells expressing luciferase-tagged ATAD5 - cell viability (AID 651634; calls by dose curve; note: nearly all actives have a fitted effect of over 25% in size)
Procedure, shortened: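 HEK293T cells expressing luciferase-tagged ATAD5 were exposed to compound or DMSO for 15.5 hr at 37C, 5% CO2. Viability was then read as live-cell protease activity by CellTiter-Fluor fluorescence after 30 min at 37C.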

[5] = qHTS assay for small molecule disruptors of the mitochondrial membrane potential - cell viability (AID 720634; calls by dose curve;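 note: human HepG2 liver cancer cells; series mostly up to about 83 µM; nearly all actives have a fitted effect of over 20% in size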)
Procedure, shortened: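 HepG2 cells seeded overnight at 37 C, then exposed to compound or DMSO for 1 hr at 37 C, 5% CO2. m-MPI dye added, then CellTiter-Glo for 30 min at room temperature; viability read as ATP luminescence.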

[6] = qHTS assay to test for compound auto fluorescence at 590 nm (red) in HepG2 cells (AID 720674)
Procedure, shortened: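 Rose Bengal sodium served as the red fluorophore standard. HepG2 monolayers (overnight attachment, MEM with 10% FBS) were exposed to test compounds for 1 hr at 37 C and read at Ex 540/Em 590 nm.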

[7] = qHTS assay to test for compound auto fluorescence at 535 nm (green) in HepG2 cells (AID 720675)
[8] = qHTS assay to test for compound auto fluorescence at 460 nm (blue) in HEK293 cells (AID 720678)
Procedure, shortened: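 Blue read-out at excitation 405 nm and emission 460 nm follows overnight compound exposure of HEK293 cells at 37C in 5% CO2. Activity is given as auto fluorescence equivalency to triamterene.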

[9] = qHTS assay to test for compound auto fluorescence at 590 nm (red) in HEK293 cells (AID 720679)
Procedure, shortened: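 Red channel, Ex/Em 540/590nm; signal expressed as equivalency to Rose Bengal sodium. HEK293, 2,000 cells/well, 10% dialyzed FBS; 23 nL compound pinned after 4-5 hr attachment; overnight 37C/5% CO2 before reading.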

[10] = qHTS assay for small molecule disruptors of the mitochondrial membrane potential (AID 720635)
Procedure, shortened: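 HepG2 cells (2,000/well) attached overnight at 37C, then took compound for 1 hr at 37C, 5% CO2. Mito-MPS dye was added for 30 min; fluorescence was read at 490/535 nm (monomers) and 540/590 nm (aggregates).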
% is set by controls: 0 for no effect and ±100 for the full control effect.

O=C(Cn1ccnc1[N+](=O)[O-])NCCO
inactive: Potency [1] | Potency [2] | Potency [3] | Potency [4] | Potency [5] | outcome [6] | outcome [7] | Potency [8] | outcome [9]

Cc1cc2c(OCC(CNC(C)(C)C)OC(=O)c3ccccc3)cccc2[nH]1 (configuration not stated)
inactive: Potency [1] | Potency [2] | Potency [3] | Potency [4] | Potency [5] | outcome [6] | outcome [7] | Potency [8] | outcome [9]

Cc1cscn1
inactive: Potency [1] | Potency [2] | Potency [3] | Potency [4] | Potency [5] | outcome [6] | Potency [8] | outcome [9]

CCn1cc(C(=O)O)c(=O)c2cc(F)c(N3CCNCC3)cc21
inactive: Potency [1] | Potency [2] | Potency [3] | Potency [4] | Potency [5] | outcome [6] | outcome [7] | Potency [8] | outcome [9]

CC1CC(C)C(=O)C1=O (configuration not stated)
inactive: Potency [1] | Potency [2] | Potency [3] | Potency [4] | Potency [5] | Potency [10] | outcome [6] | Potency [8] | outcome [9]

CCC1(CO)COCOC1
inactive: Potency [1] | Potency [2] | Potency [3] | Potency [4] | Potency [5] | outcome [6] | outcome [7] | Potency [8] | outcome [9]

CC(=O)Nc1ccc(C)cc1C
inactive: Potency [1] | Potency [2] | Potency [3] | Potency [4] | Potency [5] | outcome [6] | outcome [7] | outcome [9]

O=C1NC(=O)c2cc([N+](=O)[O-])ccc21
inactive: Potency [1] | Potency [2] | Potency [3] | Potency [4] | Potency [5] | outcome [6] | outcome [7] | outcome [9]

CCC(C)COC(=O)CC(C)C (configuration not stated)
inactive: Potency [1] | Potency [2] | Potency [3] | Potency [4] | Potency [5] | outcome [6] | outcome [7] | Potency [8] | outcome [9]

CCC=CC#N
inactive: Potency [1] | Potency [2] | Potency [3] | Potency [4] | Potency [5] | outcome [6] | outcome [7] | Potency [8] | outcome [9]

C=C1C[C@@]23CC[C@H]4[C@@](C)(CCC[C@@]4(C)C(=O)O[C@@H]4O[C@H](CO)[C@@H](O)[C@H](O)[C@H]4O)[C@@H]2CC[C@]1(O[C@@H]1O[C@H](CO)[C@@H](O)[C@H](O[C@@H]2O[C@H](CO)[C@@H](O)[C@H](O)[C@H]2O)[C@H]1O[C@@H]1O[C@H](CO)[C@@H](O)[C@H](O)[C@H]1O)C3
inactive: Potency [1] | Potency [2] | Potency [3] | Potency [4] | Potency [5] | Potency [10] | outcome [6] | Potency [8] | outcome [9]

CC(C)=CC(=O)C=C(C)C
inactive: Potency [1] | Potency [2] | Potency [3] | Potency [4] | Potency [5] | outcome [6] | outcome [7] | Potency [8] | outcome [9]

O=C(O)C[C@H](NC(=O)OCc1ccccc1)C(=O)O
inactive: Potency [1] | Potency [2] | Potency [3] | Potency [4] | Potency [5] | Potency [10] | outcome [6] | outcome [9]

O=C(/C=C/c1ccc(O)c(O)c1)O[C@@H]1C[C@@](OC(=O)/C=C/c2ccc(O)c(O)c2)(C(=O)O)C[C@@H](O)[C@@H]1O
inactive: Potency [1] | Potency [2] | Potency [3] | Potency [4] | Potency [5] | outcome [6] | Potency [8] | outcome [9]

CC=C(Cl)Cl
inactive: Potency [1] | Potency [2] | Potency [3] | Potency [4] | Potency [5] | outcome [6] | outcome [7] | Potency [8] | outcome [9]

Cc1ccco1
inactive: Potency [1] | Potency [2] | Potency [3] | Potency [4] | Potency [5] | Potency [10] | outcome [6] | outcome [9]

C1C[C@@H]2[C@H]3CC[C@H](C3)[C@@H]2C1
inactive: Potency [1] | Potency [2] | Potency [3] | Potency [4] | Potency [5] | outcome [6] | outcome [7] | Potency [8] | outcome [9]

CCCCCCCCN
inactive: Potency [1] | Potency [2] | Potency [3] | Potency [4] | Potency [5] | Potency [10] | outcome [6] | Potency [8] | outcome [9]

O=c1[nH]c2ccc(Cl)cc2o1
inactive: Potency [1] | Potency [2] | Potency [3] | Potency [4] | Potency [5] | outcome [6] | Potency [8] | outcome [9]

CC(C)=CCC/C(C)=C/CC/C(C)=C/CCC(=O)OC/C=C(\C)CCC=C(C)C
inactive: Potency [1] | Potency [2] | Potency [3] | Potency [4] | Potency [5] | outcome [6] | outcome [7] | Potency [8] | outcome [9]

N#[N+]c1ccc2c(S(=O)(=O)[O-])cccc2c1O
inactive: Potency [1] | Potency [2] | Potency [3] | Potency [4] | Potency [5] | outcome [6] | outcome [7] | Potency [8] | outcome [9]

OC(CCN1CCCC1)(c1ccccc1)C1CCCCC1 (configuration not stated)
inactive: Potency [1] | Potency [2] | Potency [3] | Potency [4] | Potency [5] | fluorescence, relative to Rose Bengal [6] 0.15% [at 18.6 µM] | fluorescence, % of fluorescein control [7] 0.0313% [at 18.6 µM] | fluorescence, % of fluorescent control [9] -0.0138% [at 18.6 µM]

COc1ccccc1Oc1c(NS(=O)(=O)c2ccc(C(C)(C)C)cc2)nc(-c2ncccn2)nc1OCCO
inactive: Potency [1] | Potency [2] | Potency [3] | Potency [4] | Potency [5] | outcome [6] | outcome [7] | Potency [8] | outcome [9]

CCCCCCCCCCC(=O)O
inactive: Potency [1] | Potency [2] | Potency [3] | Potency [4] | Potency [5] | outcome [6] | outcome [7] | Potency [8] | outcome [9]

C=C(C)CCCC(C)CCO (configuration not stated)
inactive: Potency [1] | Potency [2] | Potency [3] | Potency [4] | Potency [5] | outcome [6] | outcome [7] | Potency [8] | outcome [9]
